# Bioassay records: PubChem, several laboratories
# NRP1-CendR mod: alters CendR peptide binding to human NRP-1; AID 602438; O14786; FAM-RPARPAR peptide binding to NRP-1, fluorescence polarization; inhibition, % at 25 µM; 360,000 compounds, 0.85% hits;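 active = inhibition or corrected inhibition above about 18%, plus a signal ratio from 0.5 to 1.5, limit read from the data, passing the limit was not always enough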
# HGIII-sPLA2 inh: Inhibits HGIII-sPLA2 liposome hydrolysis, primary screen; inhibition, % at 12.2 µM; 370,000 compounds, 0.56% hits; AID 743126; QFRET BODIPY PC-A2 liposome hydrolysis, fluorescence; Q9NZ20;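 active = inhibition above mean plus 3 SD of compounds lying within the high and low control bounds, cut at about 19% in these data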;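 note: 0% = median of test compound wells and 100% = no enzyme DMSO wells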
# Target sequence (Q9NZ20 whole entry, looked up): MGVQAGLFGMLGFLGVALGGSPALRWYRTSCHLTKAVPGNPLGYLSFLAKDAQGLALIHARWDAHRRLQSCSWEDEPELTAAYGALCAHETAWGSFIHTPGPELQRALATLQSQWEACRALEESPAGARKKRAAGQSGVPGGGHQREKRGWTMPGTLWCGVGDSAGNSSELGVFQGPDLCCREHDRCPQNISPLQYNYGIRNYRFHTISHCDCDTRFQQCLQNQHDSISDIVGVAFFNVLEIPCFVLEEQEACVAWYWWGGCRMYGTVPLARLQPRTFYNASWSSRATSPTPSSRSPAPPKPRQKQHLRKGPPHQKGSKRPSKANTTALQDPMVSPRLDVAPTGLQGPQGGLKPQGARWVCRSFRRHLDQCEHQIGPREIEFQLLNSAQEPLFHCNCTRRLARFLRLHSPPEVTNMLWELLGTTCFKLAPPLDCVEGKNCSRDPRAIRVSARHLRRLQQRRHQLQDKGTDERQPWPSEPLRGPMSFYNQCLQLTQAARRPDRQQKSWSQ
# ADAM17 inh: ADAM17 inhibition, QFRET primary screen. 370,000 compounds, 0.83% hits. P78536. recombinant ADAM17, EDANS/DABCYL FRET peptide cleavage. AID 720648. inhibition, % at 6.95 µM;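 active = inhibition above the mean of compounds lying between control limits plus 3 SD, set per campaign, cut at about 8.5% in these data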;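 note: 0% = DMSO-only wells as the low control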
# KLK7 zymogen act: activates the human kallikrein-7 zymogen | 370,000 compounds, 0.9% hits | P49862 | AID 652039 | activation, % at 7 µM | purified proKLK7, EDANS-DABCYL substrate fluorescence; 100% is mature enzyme control, 0% vehicle;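 active = activation above the mean of all tested compounds plus 3 SD, computed per campaign excluding outliers beyond control limits, cut at about 13% in these data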
# ADAM10 inh: inhibits human ADAM10; O14672; recombinant ADAM10, EDANS/DABCYL FRET peptide cleavage, 3 h; inhibition, % at 7 µM; 370,000 compounds, 0.62% hits; AID 720582;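 active = inhibition above a per-campaign cutoff equal to the mean of compounds falling between control-based bounds plus 3 SD, cut at about 20% in these data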;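 note: 0% = DMSO wells while the 100% control is not disclosed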
# KLK7 act conf: proKLK7 activation, confirmation; shares compounds with KLK7 zymogen act; purified proKLK7, EDANS-DABCYL substrate fluorescence; scaled: vehicle 0, mature enzyme 100; activation, % at 7 µM; 3,200 compounds, 68% hits;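 active = activation, as change over the incubation, above the mean of all tested compounds plus 3 SD, cut at about 13% in these data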
# EDANS-DABCYL int: fluorescence interference counter-screen for KLK7 activators. shares compounds with KLK7 zymogen act. EDANS-DABCYL substrate fluorescence interference, no enzyme, 4 h; solvent 0%, active enzyme control 100%. activation, % at 7 µM. 3,200 compounds, 80% hits. AID 686952;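 active = activation above the all-compound mean plus 3 SD, ignoring values outside control-based bounds, cut at about 4.8% in these data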;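 note: value is the 4 h activation minus the activation read at time zero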
# * = called active by the depositor; i = inactive; / = no result shown. An excerpt weighted towards active compounds, which were near 3.4% of everything screened.
SMILES,NRP1-CendR mod,HGIII-sPLA2 inh,ADAM17 inh,KLK7 zymogen act,ADAM10 inh,KLK7 act conf,EDANS-DABCYL int
C/C(=N/NC(=O)c1ccncc1)c1ccc(NC(=O)c2ccc(Cl)cc2Cl)cc1,4.0,-2.5,-0.1,0.6,4.3,/,/
O=C(CSc1ccc(-c2ccco2)nn1)NCc1ccc(F)cc1,-3.6,-2.3,-4.3,-0.3,-14.4,/,/
COc1cccc(CNC(=S)Nc2ccc3c(c2)c(=O)n(C)n3Cc2ccc(F)cc2)c1,-4.2,-3.5,-440.0,-12.2,i,/,/
CCN1CCSc2ccc(C(=O)NCc3ccccc3C)cc21,-0.6,0.1,-433.8,20.0*,i,-21.3,-25.3
COc1ccccc1N(Cc1ccccc1)S(=O)(=O)c1cccc(C(=O)O)c1,6.6,6.6,-4.3,0.0,3.0,/,/
CSC[C@H](NC(=O)COc1cc2c(c3oc(=O)c(C)c(C)c13)CCC(C)(C)O2)C(=O)O,-3.2,0.4,i,60.2*,i,62.4*,70.3*
CCCCn1c(=NC(=O)c2ccco2)c(C(=O)OCC)cc2c(=O)n3ccccc3nc21,-4.9,1.0,i,50.0*,i,21.0*,21.4*
O=C(COc1ccc(F)c(Cl)c1)N[C@H]1CCCN(CC2CC2)C1,/,-3.4,-1.5,/,1.1,/,/
COc1ccc2cc3cc(C(=O)NCC4CCCO4)oc3nc2c1 (stereo unspecified),-6.1,7.8,i,48.0*,i,65.8*,70.9*
CCOC(=O)[C@@]12CCC3=C1N(CCC3)C(=O)[C@H](CC(=O)NCc1cccc(C(F)(F)F)c1)C2,/,6.2,-6.8,0.2,-10.6,/,/
COc1ccc(N(CC(=O)NCc2ccc(F)cc2)C(=O)c2snc(C(N)=O)c2N)cc1OC,-5.0,9.3,-6.4,15.2*,-1.6,4.6,3.7
COc1ccccc1Cc1c(-c2ccc(Cl)cc2)nc2ccc(C)cn12,/,-2.1,-7.0,-1.7,-45.1,/,/
COC(=O)[C@]12C[C@H](CC(=O)NCCCN3CCCC3=O)C(=O)N(CCC3=CCCCC3)C1=C[C@H](C1CCCC1)O[C@@H]2C,/,-5.3,-0.3,0.0,2.4,/,/
Cc1ccc(C)c(N(CC(=O)Nc2ccc(-c3nc4ccc(C)cc4s3)cc2)S(C)(=O)=O)c1,-7.7,3.6,-16.4,19.5*,-65.5,-8.4,-19.5
N#Cc1c(C(F)(F)F)cc(-c2ccco2)nc1SCc1ccncc1,-58.6,-1.5,-21.0,2.2,-75.7,/,/
COc1ccccc1-c1nnc(SCC#CCOC(=O)c2ccc(F)cc2)o1,/,-1.2,-3.6,/,-14.0,/,/
CC(C)NC(=O)COc1ccc2c(c1)C(=O)CC(C)(C)O2,5.2,4.2,-421.4,36.7*,i,80.6*,84.7*
Cc1nn(-c2ccc(F)cc2)c2sc(C(=O)OC3CCOC3=O)cc12 (stereo unspecified),-2.5,-2.2,-46.8,20.2*,-280.8,24.5*,22.6*
CC(=O)N(C(C)=O)c1ncnc2c1c(-c1ccc(Cl)cc1)nn2C(C)(C)C,-5.1,2.8,-86.3,27.3*,-247.2,27.5*,29.7*
CCN(CCNC(=O)c1cccc(N2CCCC2=O)c1)c1ccccc1,-4.5,1.8,-1.6,0.0,1.6,/,/
CNc1cncc(-c2ccc(C)cc2)n1,3.6,0.8,i,30.0*,i,41.2*,40.7*
COc1ccc(/C=N\NC(=O)c2ccccc2)cc1COc1ccccc1,5.4,-2.7,4.6,0.3,3.4,/,/
CC(C)=CCn1c2ccc(NC(=O)Nc3cccnc3)cc2c(=O)n1C,-11.5,7.0,-428.9,20.7*,i,5.6,9.4*
COCCNC(=O)/C(C#N)=C/c1cc(C)n(C2CCCCC2)c1C,1.2,5.0,-12.5,3.0,-43.0,/,/
COc1cccc(-c2cc(NC=O)c3ncc(-c4cccc(C(=O)N(C)C)c4)n3c2)c1,-34.8,-0.1,-14.0,-0.7,-42.0,/,/
COCCCNC(=O)C[C@H]1C[C@H](C(=O)N2CCCCC2)[C@@]2(C)c3[nH]c4cc(-c5ccco5)ccc4c3CCN2C1=O,-14.1,-1.1,-132.2,170.0*,-447.8,87.9*,114.1*
CSc1nn(-c2ccc(C(=O)OC(C(=O)NC(N)=O)C(C)C)cc2)c(=S)s1 (stereo unspecified),2.3,-0.6,-0.9,0.1,-1.6,/,/
